Screening results from PubChem BioAssay.
Luciferase inh: inhibitors of firefly (Photinus pyralis) luciferase. Potency, µM (doses to about 115 µM), hits mostly inhibitors. purified P. pyralis luciferase, luminescence, biochemical. actives 2.5% (n = 76,000); note: nearly all actives have a fitted effect of over 65% in size
Target sequence (P08659 whole entry, looked up): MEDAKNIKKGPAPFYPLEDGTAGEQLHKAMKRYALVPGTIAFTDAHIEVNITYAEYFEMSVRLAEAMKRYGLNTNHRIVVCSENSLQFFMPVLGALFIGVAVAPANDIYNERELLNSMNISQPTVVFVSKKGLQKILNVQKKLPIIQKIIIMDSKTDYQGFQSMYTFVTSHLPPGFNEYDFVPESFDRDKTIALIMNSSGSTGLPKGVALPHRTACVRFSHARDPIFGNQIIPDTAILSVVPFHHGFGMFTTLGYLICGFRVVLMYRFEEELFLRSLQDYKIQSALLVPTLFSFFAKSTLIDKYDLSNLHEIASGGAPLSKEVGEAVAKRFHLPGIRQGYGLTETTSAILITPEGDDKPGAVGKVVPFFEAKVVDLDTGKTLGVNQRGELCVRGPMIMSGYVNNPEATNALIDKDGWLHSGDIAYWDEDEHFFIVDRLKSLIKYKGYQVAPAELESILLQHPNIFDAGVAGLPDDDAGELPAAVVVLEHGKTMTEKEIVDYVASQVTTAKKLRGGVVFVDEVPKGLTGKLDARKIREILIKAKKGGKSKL
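Purified 10nM P. pyralis luciferase with 10uM D-luciferin and 10uM ATP in 50mM Tris acetate pH 7.5, 10mM Mg acetate, 0.01% Tween-20, 0.05% BSA. qHTS titration; luminescence read by CCD imager.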
GPT2 inhibitor: GPT2 alanine aminotransferase inhibition. Q8TD30. Recombinant GPT2, coupled pyruvate oxidase/HRP Amplex Red fluorescence. Potency, µM (titrated, usually from 57.7 µM), most hits filed as inhibitors. actives 0.25% (n = 100,000); note: nearly all actives have a fitted effect of over 60% in size
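GPT2 10ng/uL, a-KG 250uM, L-Ala 2mM, HEPES pH7.5 + 0.0001% Tween; 30 min RT. Then Amplex mix (PO/HRP/ThPP), 30 min RT dark, fluorescence. AOA 50uM used as positive control.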
HEK cytotox: HEK 293 cell cytotoxicity; actives 6.6% (n = 94,000); HEK 293 viability, ATP luminescence (CellTiter-Glo), 48-72 h; Potency, µM (top dose mostly 115 µM), usual class: inhibitors; note: nearly all actives have a fitted effect of over 60% in size
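CellTiter-Glo luminescence (cellular ATP) was read after 48 or 72 hr of compound exposure at 37 degree Celsius. Cells were HEK 293 plated at 250 cells/well.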
3T3 cytotox: NIH 3T3 cell cytotoxicity; NIH 3T3 viability, CellTiter-Glo ATP luminescence, 48-72 h; Potency, µM (top dose mostly 96.7 µM), usual class: inhibitors; actives 4.3% (n = 94,000); AID 1345082; note: nearly all actives have a fitted effect of over 55% in size
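First NIH 3T3 cells are plated at 400 cells/well; next compound is pinned in; then plates incubate 48 or 72 hr at 37 °C; finally CellTiter-Glo is added and luminescence read after 10 min.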
NPR1 antag: human Npr1 receptor antagonism; actives 1.6% (n = 76,000); Potency, µM (titrated, usually from 46.3 µM), actives largely listed as inhibitors; P16066; AID 1347048; HEK293 hNpr1 GloSensor cGMP, ANP-stimulated luminescence; calls by dose curve; note: nearly all actives have a fitted effect of over 60% in size
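Compound pre-incubated 30 min at room temperature on GloSensor-loaded HEK293 cells stably carrying hNpr1 and the pGS-40F cGMP biosensor. Stimulation uses hNppA at 0.1 nM final; luminescence is taken at baseline and 20 min post-agonist.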
Each line names hits and unclear results; the compound was inactive in the other large screens. In the library only some 10% were active in any assay of this set; here they are far more common. Unless noted, calls come from the whole dose curve; as a rule, active = well fitted curve in the direction sought with a large enough effect; inconclusive = small, poorly fitted or top-dose-only effect, or another doubt; inactive = no such curve, though single readings can be large; an effect the other way counts as inactive or inconclusive.

C[S+](=O)([O-])N1CCCC(C(=O)N2CCC3(CC2)CC(=O)Nc2ccccc2O3)C1 (centres undefined)	HEK cytotox inconclusive (no result: Luciferase inh, NPR1 antag)
CC(=O)NC1CCN(Cc2ccc(-c3ccsc3)cc2)C1 (centres undefined)	HEK cytotox inconclusive, 3T3 cytotox inconclusive (no result: Luciferase inh, NPR1 antag)
Cc1n[nH]c(C)c1CNC(=O)CN1CC2CC(C1)[C@H]1CCCC(=O)N1C2 (some centres undefined)	none
CCc1cccc(OCC(=O)c2ccc3c(c2)N(CC(=O)N(C)Cc2ccccc2)C(=O)CO3)c1	HEK cytotox inconclusive, 3T3 cytotox inconclusive, NPR1 antag 13µM
O=C(NCc1cccs1)[C@@H]1C[C@@H](O)[C@H](O)[C@@H]2NC(=S)N(c3ccc(OC(F)(F)F)cc3)[C@@H]21	Luciferase inh 45µM, HEK cytotox inconclusive, 3T3 cytotox inconclusive
CCc1nc2c(c(-c3ccc(O)cc3)n1)CN(Cc1cccc3ccccc13)CC2	HEK cytotox 89.1µM, 3T3 cytotox inconclusive
O=C1NCN(Cc2ccc(Cl)cc2)C12CCN(Cc1ccc(F)cc1)CC2	HEK cytotox 28.2µM, 3T3 cytotox 14.1µM
COc1ccc(Nc2ccnc(N3CCN(C(=O)c4ccc(C)cc4)CC3)n2)cc1	HEK cytotox 13µM, 3T3 cytotox 32µM (no result: Luciferase inh, NPR1 antag)
CNC(=O)[C@@H]1CN(C(=O)CCc2cc(OC)no2)C[C@H]1c1nc(C)no1	none
C=C[C@H]1[C@H](O[C@@H]2O[C@H](CO)[C@@H](O)[C@H](OC(=O)/C=C/c3ccc(O)c(OC)c3)[C@H]2O)OC=C2C(=O)OCC[C@]21O	none (no result: Luciferase inh, HEK cytotox, 3T3 cytotox, NPR1 antag)
Cc1ccc(C(=O)N2CCC23Cc2ccccc2NC3=O)cc1 (centres undefined)	HEK cytotox 100µM
O=c1cc(-c2cnccn2)oc2c(-c3cn[nH]c3)nccc12	3T3 cytotox inconclusive
CCc1ccc(NC(=O)c2cc3n(n2)CC(c2ccc4c(c2)OCO4)OC3)cc1 (centres undefined)	Luciferase inh inconclusive, HEK cytotox 31.6µM, 3T3 cytotox inconclusive, NPR1 antag 11.2µM
CS(=O)(=O)c1ccc(OCC2(CNCc3cccc(C(F)(F)F)c3)C[C@@H](O)[C@@H](O)C2)cc1 (some centres undefined)	HEK cytotox 79.4µM, 3T3 cytotox inconclusive
COc1ccc(Nc2ccnc(N3CCN(C(=O)c4ccc(F)cc4)CC3)n2)cc1	HEK cytotox 22.4µM, 3T3 cytotox 12.6µM (no result: Luciferase inh, NPR1 antag)
Cc1nn2c(c1-c1cccc3cn[nH]c13)N(C(=O)Cc1ccccc1)CCC2	3T3 cytotox 44.7µM
COc1ccc(CN2CC[C@@H]3[C@H]2C(=O)NC[C@H](CCC(=O)NCc2cccs2)N3C)cc1	none
O=C(N[C@H]1CO[C@H]2[C@@H]1OC[C@H]2OCc1ccccc1)c1ccc(C(F)(F)F)cc1	Luciferase inh inconclusive, HEK cytotox 79µM, NPR1 antag inconclusive
CC(C)(C)c1ccc(-c2cc(C[C@H]3CNCC[C@H]3CC(=O)N3CCCCC3)no2)cc1	HEK cytotox inconclusive, 3T3 cytotox 35.5µM
CCCCCNC(=O)C1CCCN1C(=O)c1cccc(-c2cccc(OC)c2)c1 (centres undefined)	HEK cytotox 100µM, 3T3 cytotox inconclusive (no result: Luciferase inh, NPR1 antag)
O=C(C1CC1)N1CCC2(CC1)CC(c1cccc(C(F)(F)F)c1)=NO2	HEK cytotox 56.2µM, 3T3 cytotox inconclusive (no result: Luciferase inh, GPT2 inhibitor, NPR1 antag)
O=C(c1ccccc1F)N1CCn2c(nnc2C2CCNCC2)C1	3T3 cytotox 28µM (no result: Luciferase inh, NPR1 antag)
O=C(NCc1cccs1)c1ccc2nnc(-c3ccc(OC(F)(F)F)cc3)n2c1	HEK cytotox inconclusive, 3T3 cytotox inconclusive (no result: Luciferase inh, NPR1 antag)
COc1ccccc1-c1ccc2c(n1)CN(Cc1csc(C)n1)C(=O)CO2	3T3 cytotox 45µM
CC(=O)N1CCCN(c2nccc(Nc3ccc(C)cc3)n2)C1	HEK cytotox inconclusive, 3T3 cytotox inconclusive (no result: Luciferase inh, NPR1 antag)
COCC(=O)N[C@H]1C[C@@H](c2nc(-c3ccc(F)cc3)no2)N(C)C1	none
O=C(C1CCCCC1)N1CCCC2(CN[S+](=O)([O-])c3cccnc3N2)C1 (centres undefined)	none (no result: Luciferase inh, GPT2 inhibitor, NPR1 antag)
O=c1c2cc(-c3cccs3)nn2ccn1CC(O)c1ccc(F)cc1 (centres undefined)	none
Cc1cc(C)n(CCC(=O)NC2CCCN(c3cc(-c4ccc(Cl)cc4)[nH]n3)C2)n1 (centres undefined)	HEK cytotox inconclusive, 3T3 cytotox inconclusive
Cc1nn(-c2ccccc2)c2c1C(C1CC1)N(C1CCCN(C(=O)c3ccc(F)cc3)C1)C2=O (centres undefined)	HEK cytotox 32µM, 3T3 cytotox inconclusive (no result: Luciferase inh, GPT2 inhibitor, NPR1 antag)
O=C(NCc1cccc(F)c1)C1CCCN(Cc2cccc(-c3cccs3)c2)C1 (centres undefined)	HEK cytotox inconclusive, 3T3 cytotox 40µM (no result: Luciferase inh, GPT2 inhibitor, NPR1 antag)
CC1=C[C@@H](CN2CCC(O)CC2)[C@H](C(C)C)C[C@H]1Cc1nnc(-c2ccc([N+](=O)[O-])cc2)o1	HEK cytotox inconclusive, 3T3 cytotox inconclusive
COc1cccc(NC(=O)C2(C)CCCc3cnc(N(C)C)nc32)c1 (centres undefined)	GPT2 inhibitor inconclusive, HEK cytotox inconclusive, 3T3 cytotox inconclusive
CCC(C)NC(=O)C1CCCN(Cc2cccc(-c3ccsc3)c2)C1 (centres undefined)	HEK cytotox 44.7µM, 3T3 cytotox inconclusive (no result: Luciferase inh, GPT2 inhibitor, NPR1 antag)
O=S(=O)(Cc1ccccc1)N[C@H]1CO[C@H]2[C@@H]1OC[C@@H]2Nc1nccc(-c2cccc(F)c2)n1	HEK cytotox 31.6µM, 3T3 cytotox inconclusive, NPR1 antag inconclusive
O=C(C1CCCC1)N1CCN(Cc2ccccc2-c2ccccc2F)CC1	HEK cytotox inconclusive, 3T3 cytotox inconclusive (no result: Luciferase inh, NPR1 antag)
CCCc1ccc(S(=O)(=O)N2C[C@@H](F)C[C@H]2C(=O)N2CCCCC2)cc1	none
COc1ccccc1-c1cccc(C(=O)N2CCN([S+](=O)([O-])c3ccccc3)CC2)c1	HEK cytotox 31.6µM, 3T3 cytotox inconclusive (no result: Luciferase inh, NPR1 antag)
COCCN1CCNc2nc(COc3ccccc3OC(F)(F)F)n(Cc3ccccc3)c2C1=O	HEK cytotox inconclusive, 3T3 cytotox inconclusive
C#CCNC(=O)C[C@@H]1c2nc(NC(=O)c3ccc(F)cc3)sc2C[C@@H]2[C@](C)(CO)[C@H](O)CC[C@]21C	HEK cytotox inconclusive, 3T3 cytotox inconclusive
Cc1nc2c(c(-c3ccc(O)cc3)n1)CN(Cc1cccc3ccccc13)CCC2	HEK cytotox 31.6µM, 3T3 cytotox 31.6µM, NPR1 antag inconclusive
N#Cc1cccc(CN2Cc3[nH]cnc3C[C@H]2c2nc(-c3ccc(OC(F)(F)F)cc3)no2)c1	Luciferase inh inconclusive, HEK cytotox inconclusive, 3T3 cytotox inconclusive
O=C1N(CC2CC2)CCOC12CCN(Cc1ccc(F)c(Cl)c1)CC2	HEK cytotox inconclusive
CC(C)CCN1CCc2ncc(C(=O)NCCOc3ccccc3)n2CC1	HEK cytotox 28µM, 3T3 cytotox inconclusive
CN(Cc1ccccc1)Cc1cn([C@H]2CO[C@H]3[C@@H]2OC[C@@H]3NC(=O)COc2ccccc2)nn1	none
O=C1NCCCCCCN(C(=O)Nc2ccc(F)cc2)[C@H]2CCC[C@@H]12	none
Cc1ccc(-c2cc3c(=O)n(CCNC(=O)Cc4ccccc4Cl)ccn3n2)cc1C	HEK cytotox inconclusive
CNc1nccc(N2CCC(CC(=O)NCCC(C)C)CC2)n1	HEK cytotox 32µM, 3T3 cytotox inconclusive
Cc1ccc(-c2cc3c(=O)n(CCNC(=O)c4ccc5ccccc5n4)ccn3n2)c(C)c1	Luciferase inh inconclusive, HEK cytotox inconclusive, 3T3 cytotox inconclusive, NPR1 antag inconclusive
CN1CCN(C(=O)c2cc3c(s2)CCN(C(=O)c2ccc(Cl)cc2)C3)CC1	HEK cytotox inconclusive, 3T3 cytotox inconclusive
